Screens deposited in PubChem BioAssay by several laboratories.
Only some compounds are listed: those with a hit (about 2.1% of all), similar ones and a draw of the others.
Rce1 inhib = yeast Ras-converting enzyme inhibition; Q03530; yeast membranes, quenched prenylated peptide cleavage fluorescence; calls only; actives 0.27% (n = 290,000); AID 2563;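 active means fall in fluorescence gain of 50% or more versus controls, with final raw signal at or below 3038400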;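 further: plate controls were neutral control wells for no effect and wells lacking membranes for full effect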
Target sequence (Q03530 whole entry, looked up): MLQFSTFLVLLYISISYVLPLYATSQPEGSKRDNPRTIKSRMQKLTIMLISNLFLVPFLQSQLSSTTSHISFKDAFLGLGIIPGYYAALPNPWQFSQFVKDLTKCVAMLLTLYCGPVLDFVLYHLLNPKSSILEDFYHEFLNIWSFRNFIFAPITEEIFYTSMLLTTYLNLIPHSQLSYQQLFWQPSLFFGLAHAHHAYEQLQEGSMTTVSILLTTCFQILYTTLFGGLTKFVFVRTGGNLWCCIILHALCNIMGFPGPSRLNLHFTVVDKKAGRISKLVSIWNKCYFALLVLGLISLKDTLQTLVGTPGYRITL
ADAM17 inh = inhibitors of human ADAM17 | P78536 | recombinant ADAM17, EDANS/DABCYL FRET peptide cleavage | inhibition, % at 6.95 µM | actives 0.83% (n = 370,000) | AID 720648;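 active means inhibition above the mean of compounds lying between control limits plus 3 SD, set per campaign, cut at about 8.5% in these data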;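 further: 0% = DMSO-only wells as the low control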
PLC-gamma1 inh = inhibitors of human phospholipase C gamma1; purified PLC-gamma1, fluorogenic substrate, fluorescence; inhibition, % at 12.2 µM; actives 0.84% (n = 370,000); AID 720700; in the data active means inhibition above about 9.5%
PLCb3 inh = inhibitors of human phospholipase C beta3. actives 0.18% (n = 370,000). inhibition, % at 12.2 µM. Purified PLC-beta3, fluorogenic substrate, fluorescence. AID 720704. Q01970;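 further: 0% = median of compound wells on plate and 100% = full blocker control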
ADAM10 inh = ADAM10 inhibition, QFRET primary screen; recombinant ADAM10, EDANS/DABCYL FRET peptide cleavage, 3 h; AID 720582; inhibition, % at 7 µM; O14672; actives 0.62% (n = 370,000);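 active means inhibition above a per-campaign cutoff equal to the mean of compounds falling between control-based bounds plus 3 SD, cut at about 20% in these data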;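 further: 0% = DMSO wells while the 100% control is not disclosed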
PLCg1 ctr = inhibits human PLC-gamma1 in PLC-beta3 counter-screen; shares compounds with PLC-gamma1 inh; purified PLC-gamma1, fluorogenic substrate, fluorescence; inhibition, % at 12.3 µM; actives 3.1% (n = 3,300); AID 743258; in the data active means inhibition above about 9.5%
PLCbeta3 conf = human PLC-beta3 inhibition, confirmation. shares compounds with PLC-gamma1 inh. purified PLC-beta3, fluorogenic substrate fluorescence. inhibition, % at 12.3 µM. actives 1% (n = 3,300). AID 743261
The depositor's hits bear a star; i = inactive; x = no result shown. Unless noted, no stated cut-off is given here; in the data, active means inhibition above about 11%; inactive means the rest.

SMILES	Rce1 inhib	ADAM17 inh	PLC-gamma1 inh	PLCb3 inh	ADAM10 inh	PLCg1 ctr	PLCbeta3 conf
C/C(CC(=O)Nc1ccc(N(C)C)cc1)=N\NC(=O)c1ccc([N+](=O)[O-])cc1	i	-1	0	-7	3	x	x
CCOC(=O)N1CCN(Cc2nc3cc(NC(=O)C(C)C)ccc3n2C)CC1	i	4	12*	-2	1	-8	-8
S=c1[nH]nc(-c2n[nH]c3c2CCC3)n1N=Cc1c[nH]c2ccccc12	x	0	3	2	4	x	x
O=C(OCc1ccccc1)N1CCC2CC1c1cc(/C=C/CCCSc3ncccn3)ccc12 (stereo unspecified)	x	-4	3	1	0	x	x
CCNC(=O)Nc1ccc2c(c1)C(=O)N(C)[C@H]1CC[C@H](CC(=O)N[C@H](C)c3ccccc3)O[C@@H]1CO2	x	-7	9.5*	7	16	11*	12*
COC(=O)[C@H]1C[C@@]2(O)CN(S(=O)(=O)c3ccc(C)cc3)C[C@@]2(OC(=O)NC2CCCC2)C[C@H]1C(=O)OC	x	-4	9.7*	3	-10	-9	-4
COc1ccc(C2=NOC(Cn3nc(-c4ccccc4)cc3C(=O)NCc3cccc(Br)c3)C2)cc1 (stereo unspecified)	x	5	-21	16*	-1	-2	-1
Cc1cc(C)n2nc(SCC(=O)N3CCC(C(=O)O)CC3)nc2n1	x	3	9	11*	5	3	2
Cc1ccccc1NS(=O)(=O)c1ccc2c(c1)CCC(=O)N2	x	4	13*	5	0	-5	-3
COCCNc1nc(NCc2ccc(NC(C)=O)cc2)c2sc(-c3ccccc3)cc2n1	x	-30	-15	-24	-98	x	x
N#Cc1c(NC(=O)CSc2nnnn2C2CCCCC2)sc2c1CCCC2	i	2	10*	3	6	-6	3
CCCCNc1nnc(SCC(=O)c2c[nH]c3ccccc23)s1	i	1	-6	-12	3	x	x
O=C(CN1CCN(S(=O)(=O)c2ccccc2)CC1)NC(=O)NCc1ccco1	i	-1	2	-4	4	x	x
COC(=O)/C=C/c1ccc(OC(=O)OC)c(OC(=O)OC)c1	i	-4	-7	-10	-5	x	x
CCOc1ccc(S(=O)(=O)n2cc(-c3ccc(F)cc3)c(N)n2)cc1	i	2	1	1	12	x	x
Cc1cccnc1NC(=O)c1ccc(S(=O)(=O)N2CCCCC2)cc1	i	2	11*	3	2	-3	6
COc1ccc(CCNC(=O)c2ccc3ccccc3n2)cc1	i	-3	-3	-6	-11	x	x
CC1Cc2nc(SCC(=O)Nc3ccc(F)cc3F)n(C)c(=O)c2S1 (stereo unspecified)	i	4	13*	7	3	-7	-4
COc1ccccc1CNC(=O)C1CCC(=O)N(CCCN2CCCC2=O)C1 (stereo unspecified)	i	0	9.9*	2	9	-4	-2
C=CCN(C(=O)CNC(=O)c1ccco1)C(C(=O)NC1CCCCC1)c1ccc(F)cc1 (stereo unspecified)	i	4	10*	4	7	-5	-2
COc1ccccc1OCC(=O)NCCSCc1cccc(Cl)c1	i	4	5	-2	7	x	x
CCN1C(=O)[C@H]2[C@@H](c3ccc(C)cc3)N[C@]3(CCCN(Cc4cccn4C)C3=O)[C@H]2C1=O	x	-6	-3	-6	-8	x	x
CCN1CCCC1CNC(=O)CCc1nc(-c2ccc(C)cc2)no1 (stereo unspecified)	i	2	10*	1	10	4	-3
Cc1ccc(CN2CC(C(=O)N(CC(C)C)c3c(N)n(Cc4ccccc4)c(=O)[nH]c3=O)CC2=O)cc1 (stereo unspecified)	x	-3	10*	-7	-12	-4	0
O=C1CCCC2=C1C(c1ccc(O)cc1)c1c(ccc3ccccc13)N2 (stereo unspecified)	i	-444	i	i	i	x	x
SMILES	Rce1 inhib	ADAM17 inh	PLC-gamma1 inh	PLCb3 inh	ADAM10 inh	PLCg1 ctr	PLCbeta3 conf
Cc1ccc(S(=O)(=O)N2CCC(=O)N(C(COCc3ccccc3)Cc3ccccc3)CC2)cc1 (stereo unspecified)	i	-2	-2	0	-3	x	x
CS(=O)(=O)N(CC(=O)Nc1cccc([N+](=O)[O-])c1)c1ccccc1	i	0	-1	2	1	x	x
OC(c1ccc(F)c(F)c1)c1nc(-c2csc3ccccc23)cs1 (stereo unspecified)	x	6	-1	2	10	x	x
COC(=O)[C@]12C[C@H](CC(=O)N3CCCCC3)C(=O)N(CCC3=CCCCC3)C1=C[C@H](C1CCCC1)O[C@@H]2C	x	-8	11*	-7	-11	1	-1
CCCCc1ccc(N2C(=NC(=O)C3CCCO3)SC3CS(=O)(=O)CC32)cc1 (stereo unspecified)	i	0	9.6*	-4	2	-4	-1
Cc1cc(N2CCOCC2)n2cc(-c3ccc(F)cc3)nc2n1	i	-64	-51	-80	-172	x	x
CC1CCCCN1C(=O)C1COc2ccccc2O1 (stereo unspecified)	i	-3	0	-8	-4	x	x
CCCCCCSc1ccc([C@H]2N[C@@](C)(C(=O)OC)[C@H]3C(=O)N(CC)C(=O)[C@@H]23)cc1	i	3	1	1	9	x	x
Cc1noc(C)c1NC(=O)N(C)C[C@H]1Oc2ccc(NC(=O)Cn3cnnn3)cc2C(=O)N([C@H](C)CO)C[C@@H]1C	x	-3	-2	-1	-6	x	x
CCOc1ccc(/C=N/NC(=O)CNC(=O)c2ccc(S(=O)(=O)N3CCOCC3)cc2)cc1	i	-2	2	0	-1	x	x
CCOC(=O)n1c(=O)n(Cc2ccc(Cl)cc2Cl)c2ccccc21	i	6	10*	4	13	-1	-3
O=C(O)c1cccc(S(=O)(=O)NCC2COc3ccccc3O2)c1 (stereo unspecified)	x	4	9.8*	1	-13	-8	-2
COC(=O)c1cccc(CC2(C)C(=O)Nc3cc(-c4ccccc4Cl)ccc32)c1 (stereo unspecified)	x	7	14*	8	13	-1	0
COc1ccccc1NC(=O)NNC(=O)C(C)Oc1ccc2ccccc2c1 (stereo unspecified)	i	1	-2	-5	4	x	x
COc1ccc(S(=O)(=O)NC(=O)C2(C)CCN2C(=O)c2cccc(F)c2)cc1 (stereo unspecified)	x	-4	-2	1	-16	x	x
CCCCNC(=O)NC(C(=O)OC)C12CC3CC(CC(C3)C1)C2 (stereo unspecified)	i	4	13*	4	13	-2	3
COc1ccc(C(=O)N2CCN(c3ccccn3)CC2)cc1[N+](=O)[O-]	i	-5	0	-6	-9	x	x
Cn1c(CSCc2ccc(F)cc2)nnc1SCC(=O)Nc1cccc(C(=O)O)c1	i	-2	2	-5	2	x	x
O=C(Nc1ccncc1Cl)c1ccncc1	i	0	1	-5	-4	x	x
O=C(c1ccc(NS(=O)(=O)c2cccc([N+](=O)[O-])c2)cc1)N1CCCCCC1	i	-5	1	-3	-1	x	x
O=C(NCCCN1CCCCC1)C1CCC(CNS(=O)(=O)c2cccc3nsnc23)CC1 (stereo unspecified)	i	0	10*	-1	1	-3	-2
COCCCNCC1C(Oc2ccc(Cl)cc2)C(=O)N1c1ccccc1C (stereo unspecified)	i	0	9.9*	-1	-6	-3	-2
Nc1nc(-c2ccco2)nn1C(=O)c1ccc(Cl)cc1	i	5	9.8*	5	10	-6	-9
